The values below come from PubChem BioAssay AID623992 (NMMLSC, 2012).

The target in the assay is Benomyl/methotrexate resistance protein (Candida albicans) (UniProt P28873). The assay is described as follows: CaMdr1 efflux pump inhibitor potency, dose response, singleplex, Cherry Pick2 set (AID 623992).

Each structure is given as a SMILES string. Measured potencies and affinities stand elsewhere. Calls of active or inactive are those of the source.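 Rule for the calls: active = compounds whose fitted half-maximal effective concentration for blocking dye efflux is below 100 µM; inactive = the rest.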

Benomyl/methotrexate resistance protein (Candida albicans), sequence (P28873 whole entry, looked up): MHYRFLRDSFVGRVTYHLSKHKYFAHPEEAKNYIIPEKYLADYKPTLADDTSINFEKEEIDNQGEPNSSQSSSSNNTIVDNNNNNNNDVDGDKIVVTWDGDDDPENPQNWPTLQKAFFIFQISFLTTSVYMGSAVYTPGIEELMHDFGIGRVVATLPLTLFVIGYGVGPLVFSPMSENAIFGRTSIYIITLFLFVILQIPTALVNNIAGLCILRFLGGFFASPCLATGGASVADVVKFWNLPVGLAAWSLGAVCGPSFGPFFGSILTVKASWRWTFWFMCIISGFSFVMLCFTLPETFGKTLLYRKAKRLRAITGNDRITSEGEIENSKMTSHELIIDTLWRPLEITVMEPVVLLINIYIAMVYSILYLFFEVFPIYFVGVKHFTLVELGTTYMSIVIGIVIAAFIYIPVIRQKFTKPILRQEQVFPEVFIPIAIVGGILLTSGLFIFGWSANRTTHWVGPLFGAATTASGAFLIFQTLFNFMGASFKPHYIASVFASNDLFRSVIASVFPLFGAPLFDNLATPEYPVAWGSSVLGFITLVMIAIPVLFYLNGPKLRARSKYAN

For `NS(=O)(=O)c1ccc(N2N=C(c3ccccc3)CC2c2ccc(F)cc2)cc1` (stereo unspecified), the outcome was inactive. On to `COc1ccc2sc(-c3ccccc3OC)c(-c3ccc(OCCN(C)C)cc3)c2c1`, for which the result was inactive. Next, `COc1ccc(C2CC(c3ccccc3C(F)(F)F)=NN2c2ccc(S(N)(=O)=O)cc2)cc1` (stereo unspecified): “inactive”; `CC1CN(c2nc3ccccc3nc2C(C#N)C(=O)NCc2ccc3c(c2)OCO3)CC(C)O1` (stereo unspecified): “inactive”. Consider `C[C@@]12C(=O)Nc3ccc(Cl)cc3C(=O)N1[C@H]1c3cc(Cl)ccc3OC[C@@H]1[C@@H]2c1ccccc1`, for which the compound was classed as inactive.

With `COc1ccc([C@H]2CC(=O)C=C(c3ccnc4ccc(Cl)cc34)C2)cc1`, the call was inactive. For `NS(=O)(=O)c1ccc(N2N=C(c3ccccc3)CC2c2ccccc2)cc1` (stereo unspecified), the compound was classed as inactive. For `NC1=NC[C@H](Cc2ccc(O)cc2)N1CCCCC1CCCCC1`, the result was inactive. Consider `COc1ccc(CNC(=O)C(C#N)c2nc3ccccc3nc2N2CCCC2)cc1` (stereo unspecified), for which the call was inactive. The value for `COc1ccc2c(c1)OC[C@H]1[C@H]2N2C(=O)c3ccc(C)cc3NC(=O)[C@@]2(C)[C@H]1c1ccccc1` was “inactive”; that for `O=C(C1CCCN(c2ncnc3c2nc2n3CCCCC2)C1)N1CCN(c2cccc(Cl)c2)CC1` (stereo unspecified) was “inactive”; that for `O=C1C(Cc2ccccc2)Nc2ncnc(N3CCN(c4ccccc4)CC3)c2N1Cc1ccccc1` (stereo unspecified) was “inactive”. As to `CC(C)C(=O)N1CCC2(CC1)Oc1ccc(F)cc1C(=O)C21CC(c2ccccc2)=NO1` (stereo unspecified), the call was inactive. With `O=C(NCCC1=CCCCC1)C1CCC(CNc2nc(=S)[nH]c3ccccc23)CC1` (stereo unspecified), the outcome was inactive.

Regarding `C[C@@]12C(=O)Nc3cc(F)c(F)cc3C(=O)N1[C@H]1c3cc(Cl)ccc3OC[C@@H]1[C@@H]2c1ccccc1`, the compound was called inactive. With `O=C(C[n+]1cc(-c2ccc(Cl)cc2)n2c1CCC2)N1c2ccccc2Sc2ccccc21`, the result was inactive. Turning to `Cc1ccc(N2CCN(C(=O)C3CCCN(c4ncnc5c4nc4n5CCCCC4)C3)CC2)c(C)c1` (stereo unspecified), the result was inactive. Next, `Cc1cc(C(=O)NC2CC(C)(C)Cc3c2cnn3-c2ccc(F)cc2)no1` (stereo unspecified): “inactive”; `CCC(Cc1ccccc1)OC(=O)c1ccccc1C(=O)O` (stereo unspecified): “inactive”; `COc1ccc(C(=O)OCCc2ccc(O)cc2)cc1`: “inactive”. Consider `OCCN1CCN(CC/C=C2/c3ccccc3Sc3ccc(C(F)(F)F)cc32)CC1`, for which the result was inactive. Turning to `Cc1ccc(O)c(C(=O)c2cnc3c(c2)CN(CCC(C)C)C(=O)N3)c1`, the compound was classed as inactive. Turning to `Nc1ccc(C(=O)OCCc2ccccc2)cc1`, the compound was classed as inactive. As to `CCCCN1Cc2cc(C(=O)c3cc(OC)ccc3O)cnc2NC1=O`, the compound was called inactive. With `CCC(=O)N1CCN(c2ccc(Cl)cc2NC(=O)c2ccc3c(c2)OCCO3)CC1`, the call was inactive. Next, `O=C(NC1CCCc2c1cnn2-c1ccccc1F)c1ccccn1` (stereo unspecified): “inactive”. For the compound `O=C(C1CCCN(c2ncnc3c2nc2n3CCCCC2)C1)N1CCN(c2ccccc2F)CC1` (stereo unspecified), the call was inactive. The value for `CC(C)C(=O)N1CCN(c2ccccc2NC(=O)c2ccc3c(c2)OCCO3)CC1` was “inactive”; that for `O=C(CSc1nnc(Cc2cccs2)n1Cc1ccco1)Nc1ccc(Br)cc1` was “inactive”. On to `COc1cc(OC)c2ccc(=O)oc2c1C(CCN1CCCCC1)c1ccc(N(C)C)cc1` (stereo unspecified), for which the result was inactive.

On to `COc1ccc(S(=O)(=O)N(C)C[C@H]2Oc3c(NC(=O)NC4CCCCC4)cccc3C(=O)N([C@H](C)CO)C[C@@H]2C)cc1`, for which the outcome was inactive.
